Measurements reported in PubChem BioAssay (NCI).
About 79,000 compounds went through this panel and 15% of them were active in at least one assay; those are over-represented in the sample as a whole. Unmarked numbers belong to inactive results. Active and inactive are the calls of the source. Cut-off read from the data, not from the text of the source: active = growth inhibition above about 70%; inactive = the rest.

Experiments:
[1] = NCI Yeast Anticancer Drug Screen. Data for the rad50 strain (AID 155);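 note: 0% = growth of vehicle-only cultures of the same strain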; conditions: S. cerevisiae rad50 strain growth inhibition; at 50.0 µM; active compounds read high
Outline: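 Yeast carrying a defined DNA repair defect were exposed to test compounds, and growth was compared with vehicle-treated controls to give percent inhibition.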

[2] = NCI Yeast Anticancer Drug Screen. Data for the mec2-1 strain (AID 157); conditions: S. cerevisiae mec2-1 strain, at 50.0 µM, active compounds read high
Outline: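 Compounds were applied to mec2-1 yeast cells. Their growth was then compared with that of vehicle-treated cultures to give growth inhibition.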

[3] = NCI Yeast Anticancer Drug Screen. Data for the sgs1 mgt1 strain (AID 161);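 note: 0% = growth of cultures given vehicle only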; conditions: S. cerevisiae sgs1 mgt1 strain, at 50.0 µM, active compounds read high
Outline: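 Yeast cells carrying a defined DNA-repair defect were exposed to test compounds. Growth inhibition was measured relative to vehicle-treated controls.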

[4] = NCI Yeast Anticancer Drug Screen. Data for the cln2 rad14 strain (AID 165);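 note: 0% = growth equal to vehicle treated cultures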; conditions: S. cerevisiae cln2 rad14 strain, at 50.0 µM, active compounds read high
Outline: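 Strain: cln2 rad14 yeast, altered in cell cycle control and DNA damage repair. Read-out: growth inhibition vs vehicle.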

[5] = NCI Yeast Anticancer Drug Screen. Data for the bub3 strain (AID 167); conditions: S. cerevisiae bub3 mutant strain, at 50.0 µM, active compounds read high
Outline: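 Compounds were applied to a genetically altered yeast strain carrying a cell-cycle control defect. Growth inhibition was scored against vehicle-treated controls.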

[6] = NCI Yeast Anticancer Drug Screen. Data for the mlh1 rad18 strain (AID 175); conditions: S. cerevisiae mlh1 rad18 strain growth inhibition; at 50.0 µM; active compounds read high
Outline: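 A repair-deficient yeast strain is exposed to test compound, and growth is scored relative to vehicle-treated controls.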

Compound: CC1CC(C)C2=NOS3=C2C1=NO3 (centres undefined)
- growth inhibition [1]: 43.3%
- growth inhibition [2]: 16.6%
- growth inhibition [3]: 36.1%
- growth inhibition [4]: 21.4%
- growth inhibition [5]: 28.4%
- growth inhibition [6]: 22.9%

Compound: CC1=C(C)C(=O)OC1
- growth inhibition [1]: -3.55%
- growth inhibition [2]: -12.3%
- growth inhibition [3]: -0.9%
- growth inhibition [4]: 6%
- growth inhibition [5]: 9.85%
- growth inhibition [6]: -24.5%

Compound: CC(=O)OC1CCC2(C)C(CCC3(C)C2CCC2C4C5OC(=O)C4(CCC5(C)C)CCC23C)C1(C)C (centres undefined)
- growth inhibition [1]: -13%
- growth inhibition [2]: -23.9%
- growth inhibition [3]: -17.1%
- growth inhibition [4]: -5.2%
- growth inhibition [5]: -33%
- growth inhibition [6]: 4.6%

Compound: C=C1C(=O)OC2CCC(O)C12 (centres undefined)
- growth inhibition [1]: 6.95%
- growth inhibition [2]: 5.15%
- growth inhibition [3]: 1.2%
- growth inhibition [4]: -30.6%
- growth inhibition [5]: -1.2%
- growth inhibition [6]: 11.7%

Compound: CC1(C)OCC(C2OC3OC(C)(C)OC3/C2=N/NC(=O)c2cc3cc(OCc4ccccc4)ccc3[nH]2)O1 (centres undefined)
- growth inhibition [1]: 82.5% (active)
- growth inhibition [2]: 90.8% (active)
- growth inhibition [3]: 39.6%
- growth inhibition [4]: 92.2% (active)
- growth inhibition [5]: 84.3% (active)
- growth inhibition [6]: 86% (active)

Compound: COc1ccc2[nH]cc(C(=O)C(=O)NC34CC5CC(CC(C5)C3)C4)c2c1
- growth inhibition [1]: 12.7%
- growth inhibition [2]: 6%
- growth inhibition [3]: -5.2%
- growth inhibition [4]: -1.7%
- growth inhibition [5]: 16.2%
- growth inhibition [6]: -22.5%

Compound: O=P(O)(O)OC1OC(n2cnc3c(NCc4ccc(F)cc4)ncnc32)C(O)C1O (centres undefined)
- growth inhibition [1]: 0.3%
- growth inhibition [2]: 2.3%
- growth inhibition [3]: -13.1%
- growth inhibition [4]: -18.2%
- growth inhibition [5]: 2%
- growth inhibition [6]: -25.7%

Compound: CCC1NC(=O)C(NC(=O)c2ncccc2O)C(C)OC(=O)C(c2ccccc2)NC(=O)C2CC(=O)CCN2C(=O)C(Cc2ccccc2)N(C)C(=O)C2CCCN2C1=O (centres undefined)
- growth inhibition [1]: -6.9%
- growth inhibition [2]: -32.6%
- growth inhibition [3]: -29.1%
- growth inhibition [4]: -17.4%
- growth inhibition [5]: -6.45%
- growth inhibition [6]: 0.3%

Compound: Cc1cccc(C(=O)O)n1.[Cu+2]
- growth inhibition [1]: -20.6%
- growth inhibition [2]: 7.6%
- growth inhibition [3]: -19.4%
- growth inhibition [4]: -69.9%
- growth inhibition [5]: -27.6%
- growth inhibition [6]: -11.6%

Compound: COc1cc2c(cc1OCc1ccccc1)NC(=O)C2
- growth inhibition [1]: 0.5%
- growth inhibition [2]: 20.2%
- growth inhibition [3]: 12.8%
- growth inhibition [4]: -7.85%
- growth inhibition [5]: -18.9%
- growth inhibition [6]: -7%

Compound: O=C1c2ccccc2C(=O)N1CCCSc1ccccc1
- growth inhibition [1]: -10.2%
- growth inhibition [2]: -12.7%
- growth inhibition [3]: -21.9%
- growth inhibition [4]: -15.6%
- growth inhibition [5]: -32.4%
- growth inhibition [6]: -33.9%

Compound: O=C(O)c1nccc2c([N+](=O)[O-])cccc12
- growth inhibition [1]: -2.4%
- growth inhibition [2]: 6.4%
- growth inhibition [3]: 16.6%
- growth inhibition [4]: -13.5%
- growth inhibition [5]: -4.4%
- growth inhibition [6]: -12.9%

Compound: C=C(Cl)C(C)(Cl)CCC(Cl)C(C)(C)Cl (centres undefined)
- growth inhibition [1]: 21.9%
- growth inhibition [2]: 16.4%
- growth inhibition [3]: 29.6%
- growth inhibition [4]: 42.5%
- growth inhibition [5]: 32.2%
- growth inhibition [6]: 25.3%

Compound: C(=C\c1cc(-c2cc(/C=C/c3ccccc3)[nH]n2)n[nH]1)/c1ccccc1
- growth inhibition [1]: 6.15%
- growth inhibition [2]: 9.1%
- growth inhibition [3]: -14.3%
- growth inhibition [4]: 13.2%
- growth inhibition [5]: -8%
- growth inhibition [6]: 44.4%

Compound: NCCCN=c1ccc2c3c1c(O)c1c(O)ccc(=O)c1c3[nH]n2CCNCCO
- growth inhibition [1]: 89.1% (active)
- growth inhibition [2]: 35.1%
- growth inhibition [3]: 33.3%
- growth inhibition [4]: 17.9%
- growth inhibition [5]: 28.6%
- growth inhibition [6]: 36.2%

Compound: CCOC(=O)N1CC2CCc3c(ccc4ccccc34)N2C1=O (centres undefined)
- growth inhibition [1]: -2.35%
- growth inhibition [2]: 10.5%
- growth inhibition [3]: -4.5%
- growth inhibition [4]: -3.6%
- growth inhibition [5]: 7.4%
- growth inhibition [6]: 14.2%

Compound: COc1ccc(/C=N/NC(=O)/C(C#N)=C/c2ccc(OC)cc2)cc1
- growth inhibition [1]: 23.1%
- growth inhibition [2]: 19.1%
- growth inhibition [3]: 3.7%
- growth inhibition [4]: -11.5%
- growth inhibition [5]: 19.4%
- growth inhibition [6]: 16.4%

Compound: CN1C(=O)C23CCCN2C(=O)C1(C)SC(=N)S3 (centres undefined)
- growth inhibition [1]: 2.35%
- growth inhibition [2]: 7.6%
- growth inhibition [3]: -2.55%
- growth inhibition [4]: -45.4%
- growth inhibition [5]: 2%
- growth inhibition [6]: 4.95%

Compound: COc1cc2c(C)cc(=O)oc2c(OCC(O)CN2CCCC2)c1OC (centres undefined)
- growth inhibition [1]: -0.75%
- growth inhibition [2]: 14%
- growth inhibition [3]: -5.75%
- growth inhibition [4]: 1.35%
- growth inhibition [5]: -4.35%
- growth inhibition [6]: -5.25%
